# Only some compounds are listed: those with a hit (about 28% of all), similar ones and a draw of the others.
# DAT uptake mod = changed human dopamine transporter uptake under cocaine IC80; Q01959; LLC-PK1 hDAT cells, [14C]-dopamine uptake with cocaine IC80; actives deviate in either direction; B-score at 10 µM; hit rate 1.3% among 110,000; AID 449768;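 active = Z score or B-score, a plate-position-corrected score, falls beyond the plate's 99.7% confidence bounds, in either direction; inactive = both scores lie inside the 99.7% bounds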;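 also: scored against the spread of the other compound wells on the same plate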
# Target sequence (Q01959 whole entry, looked up): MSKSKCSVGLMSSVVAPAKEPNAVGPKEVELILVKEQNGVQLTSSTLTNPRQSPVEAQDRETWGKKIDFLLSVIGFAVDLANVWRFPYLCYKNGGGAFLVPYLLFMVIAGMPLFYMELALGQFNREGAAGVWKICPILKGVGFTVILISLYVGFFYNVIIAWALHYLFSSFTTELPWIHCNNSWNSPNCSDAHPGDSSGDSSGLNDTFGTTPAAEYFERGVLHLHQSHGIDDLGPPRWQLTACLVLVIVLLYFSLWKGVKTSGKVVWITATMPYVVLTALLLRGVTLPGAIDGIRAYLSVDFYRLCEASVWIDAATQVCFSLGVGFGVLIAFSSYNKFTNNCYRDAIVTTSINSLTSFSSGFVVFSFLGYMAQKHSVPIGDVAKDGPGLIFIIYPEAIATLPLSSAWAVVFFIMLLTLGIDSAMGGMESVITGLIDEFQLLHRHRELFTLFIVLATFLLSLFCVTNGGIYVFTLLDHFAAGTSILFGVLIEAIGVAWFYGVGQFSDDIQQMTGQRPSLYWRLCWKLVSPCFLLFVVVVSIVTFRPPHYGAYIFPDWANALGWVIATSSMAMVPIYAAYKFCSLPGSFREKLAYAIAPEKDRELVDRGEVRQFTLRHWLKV
# CYP2C9 inhib = human CYP2C9 inhibition. P11712. CYP2C9 Supersomes, luciferin-H conversion, luminescence. inhibition, % at 5 µM. hit rate 20% among 96,000;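 active = blocking of liver enzyme CYP2C9 beyond about 50% at 5 µM, limit read from the data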
# CYP2C19 inhib = blocks human cytochrome P450 2C19; P33261; CYP2C19 Supersomes, luciferin-H EGE luminescence, 30 min; inhibition, % at 5 µM; hit rate 21% among 96,000; AID 778;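 active = CYP2C19 inhibition above a set limit at 5 µM in the primary screen, cut at about 50% in these data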;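 also: plate controls were negative control wells for no effect and 2.5 mM tranylcypromine positive control for full effect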
# CYP2C19 activ = increases human CYP2C19 enzyme activity; P33261; recombinant CYP2C19, luciferin-H EGE luminescence; stronger effect = higher value; 0 = fully inhibited enzyme, 1 = untreated enzyme; activation factor at 5 µM; 96,000 tested, under 10 active; AID 1025;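 active = activation factor of at least 2 at 5 µM in the primary screen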;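 also: 0 = wells with 2.5 mM tranylcypromine and 1 = vehicle-only wells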
# D1 allo mod = allosteric modulators of human D1 dopamine receptor; B-score at 10 µM; AID 641; P21728; HEK293 D1, CRE-luciferase, dopamine EC30 potentiation; actives deviate in either direction; hit rate 5.9% among 58,000;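 active = luminescence count or its row- and column-corrected plate score outside the 99.7% band of the plate's sample wells, on either side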
# CYP2C9 act = increases human cytochrome P450 2C9 activity | activation factor at 5 µM | recombinant CYP2C9, luciferin-H conversion, luminescence; stronger effect = higher value; factor 1 = untreated enzyme, 0 = blocked | P11712 | hit rate 1.4% among 96,000;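 active = activation factor of 2 or more for CYP2C9 at a 5 µM dose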;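 also: 0 = sulfaphenazole-blocked wells and 1 = vehicle-only wells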
# D1 PAM confirm = confirmation of human D1 dopamine receptor allosteric modulators; AID 642; hit rate 88% among 2,200; shares compounds with D1 allo mod; luminescence at 10 µM; HEK293 D1 CRE-luciferase, dopamine EC30 potentiation; stronger effect = higher value;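 active = luminescence in either of two replicates above the same-plate mean plus 3 SD of the low-dose dopamine control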
# D1 no dopamine = activates D1 CRE-luciferase signal without dopamine present; shares compounds with D1 allo mod; HEK293 D1 CRE-luciferase, luminescence, no dopamine; stronger effect = higher value; luminescence at 10 µM; hit rate 0.8% among 1,900; AID 646; in the data active = luminescence above about 3900
# Isoprot counter = counter-screen for D1 modulators: isoproterenol response in HEK293 cells. hit rate 63% among 2,200. shares compounds with D1 allo mod. calls only at 10 µM. HEK293 D1 CRE-luciferase, isoproterenol EC30 counter-screen;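 active = luminescence in either replicate above plate mean of wells with a partly effective reference agonist dose plus 3 SD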;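 also: isoproterenol raises cAMP through native beta-adrenoceptor Gs so signal bypasses D1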
# An asterisk follows results filed as active; i = inactive; nt = no result given; + = active, no number.
SMILES,DAT uptake mod,CYP2C9 inhib,CYP2C19 inhib,CYP2C19 activ,D1 allo mod,CYP2C9 act,D1 PAM confirm,D1 no dopamine,Isoprot counter
Cc1ccnc(N/C=C(\C#N)c2nc(-c3cccc(Br)c3)cs2)c1,0.436,31.1,32.6,0.7,nt,0.7,nt,nt,nt
CCOc1ccc(-c2nc(N)nc(C)c2-c2ccc(OC)c(OC)c2)c(O)c1,0.513,5.0,3.7,1,2.17,0.9,nt,nt,nt
CCOc1ccc(Cc2nc(-c3nonc3N)no2)cc1OCC,0.67,6.6,50.0*,0.5,7.68*,0.9,13988*,1580,+
CCOC(=O)C(CCSC)NC(=O)CN (stereo unspecified),-0.0658,22.4,-2.8,1,4.76*,0.8,6764,1616,i
CCCCCCNc1cc2n(c(=O)n1)CCc1cc(OC)c(OC)cc1-2,0.914,17.3,4.0,1,3.15*,0.8,13732*,1896,+
O=C(NCC1CCCO1)C1CCN(S(=O)(=O)c2cccc3nonc23)CC1 (stereo unspecified),1.02,-44.9,1.5,1,nt,1.4,nt,nt,nt
COc1ccc(-c2cc(C(=O)NCc3cccnc3)no2)cc1OC,0.16,14.5,-2.2,1,4.22*,0.9,9080*,nt,i
COc1ccc(CCNC(=O)C2CCCN(C(=O)N(C)C)C2)c(OC)c1 (stereo unspecified),-1.96,-6.6,-3.3,1,0.0535,1.1,nt,nt,nt
COc1cc2c(cc1OC)C(C)N(C(=O)c1cc3n(n1)C(C(F)(F)F)CC(c1ccco1)N3)CC2 (stereo unspecified),2.18,nt,nt,nt,5.98*,nt,12888*,1708,+
COc1cc2c(cc1OC)-c1cc(NC3CC3)nc(=O)n1CC2,-0.0466,-15.7,-10.2,1.1,5.67*,1.2,14400*,1568,+
Fc1ccc(Cc2nnc(-c3cccs3)o2)cc1,-0.468,nt,nt,nt,-0.0956,nt,nt,nt,nt
Cc1cc(NC(=O)CSc2nc(-c3ccco3)cc(C(F)(F)F)n2)no1,-0.0282,nt,nt,nt,2.19,nt,nt,nt,nt
COc1ccc(OC)c(C(=O)CSc2nnnn2C)c1,-0.19,3.9,28.4,0.7,nt,1,nt,nt,nt
CCOc1ccc(CCNC(=O)C2CCCN(c3nn4c(=O)cc(C)nc4s3)C2)cc1OCC (stereo unspecified),1.79,34.7,31.3,0.7,-0.0308,0.7,nt,nt,nt
O=c1[nH]c(CN2CCN(Cc3ccccc3)CC2)nc2sc3c(c12)CCC3,nt,nt,nt,nt,-0.173,nt,nt,nt,nt
COc1ccc(C(=O)CSc2nnc(Cc3ccccc3)o2)cc1,0.312,-40.6,2.3,1,0.256,1.4,nt,nt,nt
Cn1c(=O)c2c(nc(CN3CCN(C(=O)c4ccco4)CC3)n2Cc2ccccc2F)n(C)c1=O,-0.198,8.3,2.2,1,-0.683,0.9,nt,nt,nt
COC(=O)c1ccccc1NC(=O)c1ccc(-c2ccccc2F)o1,0.0259,-9.2,-7.1,1.1,0.768,1.1,nt,nt,nt
COc1cc2c(cc1OC)-c1cc(NC3CCCCCCC3)nc(=O)n1CC2,1.73,51.0*,37.7,0.6,7.6*,0.5,20716*,2740,+
CCOC(=O)c1[nH]c(COC(=O)C2CC(=O)N(Cc3ccccc3)C2)c(C(=O)OCC)c1C (stereo unspecified),nt,59.5*,39.1,0.6,2.92*,0.4,4948,1448,i
COc1cc2[nH]c(=O)n(CCCCCC(=O)N3CCN(c4ccccn4)CC3)c(=O)c2cc1OC,0.707,38.3,32.4,0.7,2.49,0.6,nt,nt,nt
Cc1cc(C)n(-c2ncc(-c3ccccc3)nn2)n1,0.665,-15.3,12.1,0.9,4.48*,1.2,6696*,nt,i
Cc1ccc(-c2[nH]nc3c2C(c2ccoc2)C(C#N)=C(N)O3)cc1C (stereo unspecified),-0.485,35.1,8.6,0.9,10.7*,0.6,18284*,1340,+
CC(=O)Nc1ccccc1OCC(=O)c1ccc2c(c1)OCO2,-0.00231,16.4,20.5,0.8,nt,0.8,nt,nt,nt
C=CCNS(=O)(=O)c1ccc2nsnc2c1,-0.648,14.3,22.8,0.8,-1.01,0.9,nt,nt,nt
SMILES,DAT uptake mod,CYP2C9 inhib,CYP2C19 inhib,CYP2C19 activ,D1 allo mod,CYP2C9 act,D1 PAM confirm,D1 no dopamine,Isoprot counter
CC1(C)OC(=O)N(c2cccnc2)C1(C)O (stereo unspecified),1.34,-12.8,-14.2,1.1,0.981,1.1,nt,nt,nt
C=CCc1ccccc1OCCn1ccnc1,-0.854,85.4*,91.5*,0.1,4.18*,0.1,15712*,1544,i
CN(C)c1ccc(CNC(=O)C2CCN(S(=O)(=O)c3ccc4c(c3)CCC(=O)N4)CC2)cc1,-0.35,14.5,-2.5,1,-0.0182,0.9,nt,nt,nt
CCCC(=O)Nc1ccc(C(=O)NNC(=O)c2ccccc2Br)cc1,-1.18,21.6,8.0,0.9,nt,0.8,nt,nt,nt
Cc1noc(C)c1CSc1nc2[nH]ncc2c(=O)n1-c1ccccc1,-0.703,nt,nt,nt,11.2*,nt,14168*,1776,+
Cc1nn(-c2ccccc2)cc1/C=N/O,-1.24,20.5,15.0,0.8,4.27*,0.8,7640*,nt,i
CC(C)C(NS(=O)(=O)c1ccc2c3c(cccc13)C(=O)N2)C(=O)O (stereo unspecified),0.0288,2.7,-0.8,1,6.96*,1,5048,nt,i
COc1ccccc1CNS(=O)(=O)c1c(C)[nH]c(=O)[nH]c1=O,-0.245,-11.9,15.1,0.8,nt,1.1,nt,nt,nt
Cc1cc2n(n1)C(c1ccccc1Cl)Nc1ccccc1-2 (stereo unspecified),-0.0615,75.4*,85.8*,0.1,14.1*,0.2,16788*,1488,+
N#CC1=C(N)Oc2nc(-c3ccccc3)[nH]c2C1c1cccnc1 (stereo unspecified),1.77,36.1,36.1,0.6,5.14*,0.6,8448*,1564,i
CCC(Sc1nc2n[nH]c(C)c2c(=N)n1-c1cccc(Cl)c1)C(=O)NCCOC (stereo unspecified),1.97*,64.6*,34.7,0.7,5.09*,0.4,11752*,1764,+
COc1ccccc1CNc1nc2nc(C)cc(=O)n2[nH]1,0.653,17.1,6.3,0.9,-0.135,0.8,nt,nt,nt
Cc1nc(CSc2nc3[nH]ncc3c(=O)n2-c2ccccc2)cs1,0.0584,-3.0,-2.9,1,4.62*,1,12732*,1692,+
CCS(=O)(=O)N1CCCC(C(=O)NCCCN2CCCC2=O)C1 (stereo unspecified),-0.625,-6.3,-6.0,1.1,-0.0896,1.1,nt,nt,nt
O=C1c2ccccc2C(=O)N1CCc1nc2ccccc2c(=O)n1-c1ccccn1,0.773,35.6,38.6,0.6,0.121,0.6,nt,nt,nt
